High-throughput results deposited in PubChem BioAssay by National Center for Advancing Translational Sciences (NCATS).
Rows were chosen to be rich in hits. Some 6.1% of all compounds tested hit in one or more screens of this group.
ERG Ets-DNA blk = blocks human ERG Ets domain binding to DNA; P11308; 370,000 compounds, 0.028% hits; fluorescence polarization, His-ERG Ets domain / labelled DNA; Potency, µM (doses to about 76.9 µM), for the others: at the highest dose FP activity, negative = inhibition, hits mostly inhibitors; active means well fitted inhibition curve with a large enough effect in the polarisation, with a control signal flat; inconclusive means small, poorly fitted or top-dose-only effect, or effect the other way, or a change in a side signal; inactive means no such curve, though single readings can be large or run the other way; the % refers to the polarisation;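 further: polarization taken with two DNA probes labelled with fluorescein and Texas red; potency means the concentration at half of the fitted maximal effect; % of control where 0% means no effect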
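His-tagged ERG Ets domain (1 uM in the protein solution; 300mM KCl, 50mM Tris-HCl, 1mM EDTA, 1mM DTT, pH 7.5) received compound, then a probe mix of 5 nM fluorescein-DNA and 100nM Texas-615-DNA. Fluorescence polarization was read for both dyes.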
D1 antag = antagonists of human D1 dopamine receptor | 360,000 compounds, 3.2% hits | HEK293 TREx D1 cells, calcium flux, dopamine EC80; hits give low values | P21728 | activity change, negative = inhibition, % at 10 µM; in the data active means activity change below about -30%; further: on the % scale 0 is the no-effect control and ±100 the full control effect
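HEK293 T-REx cells expressing inducible, force-coupled D1 receptor; no-wash Ca dye, 30–90 min RT. Cmpd → 180 s read at 1 Hz → EC80 DA → 180 s read.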
D1 agonist = activates the human D1 dopamine receptor. P21728. 360,000 compounds, 1% hits. HEK293 T-REx D1 cells, calcium flux, agonist mode. AID 504660. activation, % at 2 µM; in the data active means activation above about 30%; further: 0% is about no effect
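Agonism was scored from calcium flux recorded over 180 s (1 read/s) after pintool compound addition, following a 10-cycle baseline. Cells were inducible force-coupled HEK293 TREx D1, plated overnight at 30 C and loaded with no-wash calcium dye.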
D3 ag = D3 dopamine receptor (human) agonism; max activation, %; D3R DiscoveRx beta-arrestin cells, luminescence, 90 min; 410,000 compounds, 0.58% hits; in the data active means max activation above about 30%; further: 0% is about no effect
Target sequence (P35462 whole entry, looked up): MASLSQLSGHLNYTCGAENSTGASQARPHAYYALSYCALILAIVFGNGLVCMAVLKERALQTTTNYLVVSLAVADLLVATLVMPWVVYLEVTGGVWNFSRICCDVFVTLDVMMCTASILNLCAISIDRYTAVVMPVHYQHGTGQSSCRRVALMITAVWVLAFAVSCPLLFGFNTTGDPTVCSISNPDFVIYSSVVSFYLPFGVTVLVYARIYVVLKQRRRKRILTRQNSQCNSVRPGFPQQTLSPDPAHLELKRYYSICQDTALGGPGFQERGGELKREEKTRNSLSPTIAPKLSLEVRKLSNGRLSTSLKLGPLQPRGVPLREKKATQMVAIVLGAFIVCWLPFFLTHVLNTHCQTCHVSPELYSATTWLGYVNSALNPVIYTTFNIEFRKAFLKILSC
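Cells at 1500/well, incubated overnight, then treated with pinned compounds (dopamine as control) for 90 min at 37 degrees C. DiscoveRx reagent added for 30 - 60 minutes at room temperature; luminescence read.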
DRD3 antagonist = antagonists of human D3 dopamine receptor | max response, negative = inhibition, % | D3R cells, DiscoveRx beta-arrestin luminescence, antagonist mode; hits give low values | AID 652054 | 360,000 compounds, 2.5% hits | P35462; in the data active means max response below about -50%; inconclusive means no clear call, values can overlap the other calls; further: on the % scale 0 is the no-effect control and ±100 the full control effect
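Cells expressing the human receptor were seeded at 1500 cells/well, incubated overnight at 37 degrees C in 5% CO2, then exposed to library compounds with dopamine controls for 90 minutes at 37 degrees C before luminescent detection.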
D1 potentiator = potentiators of human D1 dopamine receptor; potentiation, % at 10 µM; 360,000 compounds, 0.036% hits; P21728; HEK293 TREx D1 cells, calcium flux, dopamine EC20 potentiation; AID 504651; in the data active means potentiation above about 30%; further: 0% is about no effect
* hit, by the source's call; u = inconclusive; x = no result given.

SMILES	ERG Ets-DNA blk	D1 antag	D1 agonist	D3 ag	DRD3 antagonist	D1 potentiator
CCOC(=O)c1ccc(-n2c(CN(CC)CC)nc3ccc([N+](=O)[O-])cc3c2=O)cc1	8.6%	-4.3	6.5	-0.3	-10.9	-1.9
OC1(c2ccc(OC(F)F)cc2)CSC(=Nc2cccnc2)N1Cc1ccco1 (stereo not drawn)	62.5%	-13.5	5.9	57.1*	93.2	5.5
CC(C)(C)c1ccc(C(O)CCCN2CCC(C(O)(c3ccccc3)c3ccccc3)CC2)cc1 (stereo not drawn)	-12.7%	23.5	43.3*	-63.3	-60.4*	-3.8
Cc1ccc(NC(=O)C2CCCN(S(=O)(=O)c3ccc4c(c3)oc(=O)n4C)C2)cc1Cl (stereo not drawn)	-4.2%	-30.9*	1.8	5.6	x	-1.9
COc1ccc(N2CCN(c3nc(NCCc4ccc(OC)c(OC)c4)nc(OC)n3)CC2)cc1	-3.8%	-16.2	1.7	38.4*	58.4	-9.8
OC(COC(c1ccc(Cl)cc1)c1ccc(Cl)cc1)CN1CCN(c2ccccn2)CC1 (stereo not drawn)	-17.2%	2.0	11.3	2.6	u	-5.0
CCCCCCN1N=C(C)C(C(=O)c2ccc(Cl)cc2)C1=O (stereo not drawn)	-4.0%	-16.9	7.1	1.6	-83.4*	0.3
Cc1cccc2cc(C3CC(c4cccs4)=NN3C(=O)CCC(=O)O)c(Cl)nc12 (stereo not drawn)	-8.5%	-0.7	0.5	-4.0	16.8	-6.0
CCOc1ccccc1NC(=O)COC(=O)Cc1ccsc1	23.7%	1.7	2.9	1.6	7.4	-2.6
COc1ccccc1C(=O)Nc1nnc(-c2ccc(F)cc2)o1	-12.1%	8.2	0.1	-6.9	17.0	x
Cc1ccccc1CNC(=O)Nc1ccc(Cl)cc1	2.2%	-46.2*	4.3	-4.4	-0.9	-5.5
O=C(NCCc1ccccc1)c1nc(-c2cccs2)no1	1.0%	-35.9*	0.8	-2.5	-9.4	-2.3
Cc1ccc(C(=O)CCC(=O)OCC(=O)Nc2nnc(-c3ccccc3)o2)cc1	-1.4%	-50.0*	4.5	-4.7	12.7	-1.6
COc1cc(/C=C2/S/C(=N/S(=O)(=O)c3ccccc3)NC2=O)c([N+](=O)[O-])cc1OC	u	-13.4	1.0	3.9	3.7	-1.3
COc1ccc(OC2C(=O)N(Cc3ccc4c(c3)OCO4)C2c2sccc2C)cc1 (stereo not drawn)	-16.0%	-6.3	15.4	34.4*	38.7	-9.2
COc1ccc(CN(CCN(C)C)c2ncccn2)cc1	x	x	x	-7.4	x	x
O=C(/C=C/Nc1ccc(S(=O)(=O)Nc2cnc3ccccc3n2)cc1)c1ccccc1	1.2%	6.5	0.3	4.0	2.2	-4.0
CCOc1ccc(-c2oc3cc(Cl)ccc3c(=O)c2O)cc1OC	3.3%	20.3	95.8*	-1.5	x	-1.1
CCOc1ccc(C2N(c3ccc(Cl)cc3)C(=O)C3CCCN32)cc1OC (stereo not drawn)	20.2%	-42.4*	1.7	-2.1	-21.2	-3.6
COc1ccc(Cn2cc(CN3CCOCC3)nn2)cc1	x	x	x	4.0	9.0	x
O=C(COc1ccc(/C=N/NC(=O)c2ccncc2)cc1)Nc1ccccc1	0.9%	-4.6	0.8	-8.2	-4.2	-1.9
CN1CCCC(n2nc(Cc3ccc(Cl)cc3)c3ccccc3c2=O)CC1 (stereo not drawn)	u	x	x	-82.1	-53.7*	x
CC(=O)c1ccc(NS(=O)(=O)c2ccc(C)cc2)cc1	-9.9%	3.8	3.9	-4.8	-15.2	2.2
COc1ccc(CNC(=O)c2sc(=O)n(Cc3ccccc3C)c2C)cc1	x	x	x	0.6	-28.2	x
CCn1c2ccccc2c2cc(NC(=O)CNCC3CCCO3)ccc21 (stereo not drawn)	-11.9%	-7.0	6.7	-7.9	-11.7	-6.9
SMILES	ERG Ets-DNA blk	D1 antag	D1 agonist	D3 ag	DRD3 antagonist	D1 potentiator
COc1ccc(-c2noc(-c3ccc(N4CCC(C)CC4)c([N+](=O)[O-])c3)n2)cc1OC	-3.3%	-42.0*	20.3	0.2	x	-4.7
C(=C\c1ccccc1)/CN1CCN(C(c2cccc3ccccc23)c2nnnn2Cc2ccccc2)CC1 (stereo not drawn)	x	x	x	-11.3	u	x
CN1CCc2c(sc(/N=C/c3cc(C(C)(C)C)ccc3O)c2C#N)C1	9.6%	-3.5	1.4	10.6	-54.1*	-8.2
Cc1[nH]c2ccccc2c1C(=O)CNc1nccs1	-9.1%	-1.9	3.4	0.8	u	-2.8
CCc1cccc(NC(=O)Cn2nc(-c3ccc(OC)cc3)ccc2=O)c1	0.6%	-2.4	2.7	5.9	x	-0.5
COc1ccccc1Nc1nc(C)c(C(=O)Nc2ccccc2)s1	15.9%	-38.4*	2.6	-7.4	-0.6	-8.5
CC(C)C[C@H](NC(=O)c1nc[nH]c1C(=O)NCc1ccccc1)C(=O)OCc1ccccc1	7.2%	3.5	11.2	-3.8	-52.6*	-3.2
C=CCn1cnc2c(c1=O)c1nc3ccccc3nc1n2/N=C/c1cc(OC)c(OC)c(OC)c1	1.0%	-5.4	0.9	-4.2	-21.4	-2.4
Cc1ccccc1S(=O)(=O)N1[C@@H](c2ccc(Br)cc2)C(C(=O)O)=CC[C@H]1c1ccc(Cl)cc1	-12.8%	x	x	-27.2	-10.9	x
O=C1c2ccc(Oc3ccc([N+](=O)[O-])cc3)cc2C(=O)N1CCCO	-6.7%	-36.6*	6.9	-10.9	0.2	3.3
COc1ccc(Cl)c(N2CCN(CCCNC(=O)Nc3ccc(C)cc3)CC2)c1	10.1%	-59.6*	29.2	-4.0	1.4	-21.3
CCc1ccc(C(=O)/C=C/c2ccc([N+](=O)[O-])o2)cc1	-2.7%	-15.4	0.4	-2.2	-55.5*	4.3
CCOC(=O)C1=C(CN2CCC(C)CC2)NC(=O)NC1c1ccc(F)cc1 (stereo not drawn)	-4.0%	-13.5	0.0	2.2	x	-0.7
CCCSc1nnc(NC(=O)c2nc(SC)ncc2Cl)s1	-3.8%	-35.7*	0.4	-2.1	-19.4	-3.6
O=[N+]([O-])c1cc(C(F)(F)F)cc([N+](=O)[O-])c1N1CCN(S(=O)(=O)c2ccccc2)CC1	-2.4%	-32.3*	1.4	-2.9	-11.5	-4.2
CC(=O)c1cc(C(=O)N2CCCC(C(=O)c3ccc(Cl)cc3)C2)cs1 (stereo not drawn)	15.2%	-33.2*	5.2	0.0	u	1.9
COc1cccc(C(=O)/C=C/Nc2ccc(S(=O)(=O)Nc3ccc(C(C)=O)cc3)cc2)c1	-4.8%	-34.4*	3.4	-3.7	-12.4	-6.4
